Data taken from ChEMBL document CHEMBL4513216, “Probing the Open Global Health Chemical Diversity Library for Multistage-Active Starting Points for Next-Generation Antimalarials” (ACS Infect Dis, 2020).
About 8,600 (12%) of roughly 69,000 compounds showed an effect of 50% or more. The sample as a whole holds a higher share of strong results than the screen did.

What follows are compounds tested on Plasmodium berghei (assay: Screen against P. berghei liver stage (PbLuc), transformed with Luciferase, at 10uM). Settings: tested at 10 uM.
Type: functional, HepG2

Row | SMILES | INHIBITION [%]
1 | CC1CCN(CCNC(=O)Nc2ccc(F)cc2Cl)CC1 | 56.4
2 | CN(C)CCCNC(=O)c1ccccc1NC(=O)c1cc(Cl)ccc1Cl | 27.6
3 | CCCN(Cc1nc(-c2ccoc2)oc1C)CC1CCCO1 (configuration not stated) | -13.1
4 | c1cnc(N2CCCC3(CCN(Cc4ccsc4)C3)C2)nc1 (configuration not stated) | 53.2
5 | Cc1cnn(CC2CCCN2C(=O)c2ccc(OCC3CC3)nc2)c1 (configuration not stated) | -15
6 | CCn1ccnc1CN1CCCN(C(=O)c2cccn2C)CC1 | 56.6
7 | Cc1ccc2nc(-c3nc4c([nH]3)CCCNC4=O)cn2c1 | -87.9
8 | Fc1ccc(CN2CCO[C@H]3[C@H](OCC4CCCC4)CC[C@@H]32)cc1 | 66.8
9 | O=C1NCCN1C1CCN(CCc2cccs2)CC1 | 29.5
10 | CC(C)c1noc(CCCC(=O)N2CCC(Cc3cccnc3)CC2)n1 | 27.1
11 | Cc1csc(CN2CC[C@H]3C[C@H](c4noc(C)n4)O[C@@H]3C2)n1 | 42.5
12 | Cc1nccc(CN2CC[C@H](Oc3cccc(F)c3)[C@@](C)(O)C2)n1 | 38.7
13 | CC(C(=O)Nc1cccc(N2CCCCC2)c1)n1cncn1 (configuration not stated) | 70.7
14 | COc1ccc(CN(CCC#N)CCN2CCOCC2)cc1OC | 43.4
15 | CC(Sc1nnnn1C1CCOCC1)C(=O)NC1CCCCC1 (configuration not stated) | 3.47
16 | CCc1ncc2c(n1)CN(c1nc(C)ccc1C(=O)O)C2 | 9.55
17 | Fc1cccc(Cl)c1Cn1ncnc1CSCCN1CCCC1 | 39.9
18 | CC(C)[C@@H](C)NC1CCN(c2ccc(-n3ccnc3)cc2)CC1 | 16.6
19 | Clc1ccccc1Cc1noc(CN2CCCC(CN3CCCC3)C2)n1 (configuration not stated) | 42.8
20 | CC(C)c1nnc(CNC2CCCN(Cc3noc(C4CC4)n3)C2)o1 (configuration not stated) | 19.5
21 | CN(Cc1ccc2c(c1)OCO2)C(=O)c1ccc(=O)n(C)c1 | 42.7
22 | CCOCC1CN(C(=O)c2cscn2)Cc2cnn(CC3CC3)c21 (configuration not stated) | 56.7
23 | c1cncc(CN(CCCn2ccnc2)CC2CCOC2)c1 (configuration not stated) | 44.8
24 | O=C(CC1CCN(c2cccnn2)CC1)NC1CCOCC1 | 3.48
25 | COc1ncccc1-c1ncccc1NC(=O)C(C)C | 24.3
26 | Cc1noc(C(C)Nc2ccc(N3CCOCC3)cc2C)n1 (configuration not stated) | 23.1

Row | SMILES | INHIBITION [%]
27 | N#Cc1cccc(OCCN2CCCC2C(=O)NCC(F)(F)F)c1 (configuration not stated) | 2.93
28 | Cc1cc(CN2CCN(c3nn4cc(C)nc4s3)CC2)on1 | 37
29 | O=C(NCCN1CCOC1=O)c1cc(-c2ccccc2)on1 | 30.2
30 | CN(C)Cc1cccc(-c2cccnc2C(=O)NCc2cn(C)cn2)c1 | 51
31 | CC(C)Cc1nc(CCn2cncn2)n(-c2ccc3c(c2)OCCO3)n1 | 41.2
32 | O=C(CC1CC1)N1CC[C@H]2[C@@H]1CCC(=O)N2Cc1ccncc1 | 29
33 | O=S(=O)(c1c(N2CCCCC2)ccc2nonc12)N1CCCCC1 | 8.41
34 | CSCc1ccc(C(=O)NCCCNc2ccc(C(F)(F)F)cn2)cc1 | 60.95
35 | O=C(Nc1nc2c(s1)CNCC2)C1CC1 | 52.7
36 | Cc1nc(C)n(CC2CCCN(Cc3cn4c(C)cccc4n3)C2)n1 (configuration not stated) | 5.03
37 | CCc1nc(C2CCCN2C(=O)c2cnns2)no1 (configuration not stated) | 29.765
38 | COc1c(C2CCCN2C(=O)c2c(C)noc2C)c(C)nn1C (configuration not stated) | 19.4
39 | Cn1ccc(CN2CCC(CN3CCOCC3)CC2)cc1=O | 31.3
40 | COCC(=O)N1CCC(c2nc3ccc(-c4ccccc4)cn3n2)CC1 | -28.2
41 | O=S(=O)(c1cccnc1)N1C[C@H]2CC[C@@H](C1)N(Cc1ccccc1)C2 | 18.6
42 | CCOc1cc(CNC(=O)C(C#N)c2nc(C)cs2)ccc1OC(F)F (configuration not stated) | 42.8
43 | CCCc1nc(CN2CCCC(c3noc(C4CC4)n3)C2)no1 (configuration not stated) | 4.71
44 | CC(=O)N1CC2(CCCCN2Cc2ccc(Cl)cc2)Cc2ccccc21 (configuration not stated) | 59
45 | O=C(Nc1cccnc1)[C@H]1C[C@H]2CN(Cc3ccc(F)cc3)C[C@@H]1O2 | 63.7
46 | Cc1ccc(CN2CC[C@@H](O)[C@@H]2Cc2cnn(C)c2)o1 | 22.9
47 | Cc1nn(C)c(C)c1C1CCCN1Cc1nc(-c2cccs2)no1 (configuration not stated) | -2.53
48 | Nc1nc(SCc2ccc3c(c2)OCO3)ns1 | -14.2
49 | O=C(NS(=O)(=O)c1cc(Cl)ccc1Cl)c1cccc2c1OCCO2 | -31.3
50 | O=C(c1ccn(-c2ccccc2)n1)N1CCCC(n2cccn2)C1 (configuration not stated) | 2.97
51 | O=C(CCC1CCCO1)NCc1ccccc1Cn1cncn1 (configuration not stated) | 34.7
52 | Cc1nc(N2CCCC2)ncc1-c1cc(O)nc(N2CCCC2)n1 | -11.1
